Assays:
[1] = target: Tyrosine-protein kinase SYK (Homo sapiens) (UniProt P43405); details: at 1 µM
[2] = target: T1, Tyrosine-protein kinase Tec (Homo sapiens) (UniProt P42680); details: at 0.1 µM
T1 sequence (whole entry): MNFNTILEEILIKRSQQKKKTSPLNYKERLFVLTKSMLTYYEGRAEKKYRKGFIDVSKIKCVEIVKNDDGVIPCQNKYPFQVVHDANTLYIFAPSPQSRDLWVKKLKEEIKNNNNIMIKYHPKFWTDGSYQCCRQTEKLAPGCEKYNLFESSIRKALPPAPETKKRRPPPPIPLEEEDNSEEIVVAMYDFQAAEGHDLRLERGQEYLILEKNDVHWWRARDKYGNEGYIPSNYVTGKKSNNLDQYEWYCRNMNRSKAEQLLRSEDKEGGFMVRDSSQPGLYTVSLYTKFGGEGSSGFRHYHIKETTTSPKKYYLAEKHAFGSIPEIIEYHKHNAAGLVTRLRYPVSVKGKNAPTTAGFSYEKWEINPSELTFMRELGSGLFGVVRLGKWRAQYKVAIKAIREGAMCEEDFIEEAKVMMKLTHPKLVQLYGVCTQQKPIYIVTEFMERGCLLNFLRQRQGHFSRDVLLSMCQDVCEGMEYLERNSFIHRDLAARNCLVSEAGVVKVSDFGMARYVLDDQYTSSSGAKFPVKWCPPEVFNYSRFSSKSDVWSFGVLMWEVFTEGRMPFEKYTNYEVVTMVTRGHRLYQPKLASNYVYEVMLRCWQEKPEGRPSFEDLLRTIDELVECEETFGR

[3] = target: T1, Tyrosine-protein kinase Tec (Homo sapiens); details: at 1 µM
[4] = target: Angiopoietin-1 receptor (Homo sapiens) (UniProt Q02763); details: at 0.1 µM
[5] = target: Angiopoietin-1 receptor (Homo sapiens) (UniProt Q02763); details: at 1 µM
[6] = target: T2, Non-receptor tyrosine-protein kinase TNK1 (Homo sapiens) (UniProt Q13470); details: at 0.1 µM
T2 sequence (whole entry): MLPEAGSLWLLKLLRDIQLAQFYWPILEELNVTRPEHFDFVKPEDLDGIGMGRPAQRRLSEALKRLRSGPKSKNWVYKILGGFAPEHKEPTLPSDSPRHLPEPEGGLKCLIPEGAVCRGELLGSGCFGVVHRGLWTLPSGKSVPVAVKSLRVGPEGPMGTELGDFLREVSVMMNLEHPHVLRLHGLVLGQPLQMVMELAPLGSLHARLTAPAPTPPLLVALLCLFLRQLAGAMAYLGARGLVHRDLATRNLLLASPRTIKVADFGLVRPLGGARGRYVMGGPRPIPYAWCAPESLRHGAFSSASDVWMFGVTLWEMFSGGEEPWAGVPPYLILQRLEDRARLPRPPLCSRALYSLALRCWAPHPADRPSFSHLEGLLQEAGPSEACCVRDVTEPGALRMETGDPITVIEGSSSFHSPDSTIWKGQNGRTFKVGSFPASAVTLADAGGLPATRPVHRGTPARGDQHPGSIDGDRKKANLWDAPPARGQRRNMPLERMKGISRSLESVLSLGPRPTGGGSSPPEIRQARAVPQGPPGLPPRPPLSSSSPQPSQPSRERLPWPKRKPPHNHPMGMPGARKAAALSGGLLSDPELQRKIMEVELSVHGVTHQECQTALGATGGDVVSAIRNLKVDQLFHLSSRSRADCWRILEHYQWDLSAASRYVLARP

[7] = target: T2, Non-receptor tyrosine-protein kinase TNK1 (Homo sapiens); details: at 1 µM
[8] = target: Activated CDC42 kinase 1 (Homo sapiens) (UniProt Q07912); details: at 0.1 µM
[9] = target: Activated CDC42 kinase 1 (Homo sapiens) (UniProt Q07912); details: at 1 µM
[10] = target: High affinity nerve growth factor receptor (Homo sapiens) (UniProt P04629); details: at 0.1 µM
[11] = target: High affinity nerve growth factor receptor (Homo sapiens) (UniProt P04629); details: at 1 µM
[12] = target: BDNF/NT-3 growth factors receptor (Homo sapiens) (UniProt Q16620); details: at 0.1 µM
[13] = target: BDNF/NT-3 growth factors receptor (Homo sapiens) (UniProt Q16620); details: at 1 µM
[14] = target: NT-3 growth factor receptor (Homo sapiens) (UniProt Q16288); details: at 0.1 µM
[15] = target: NT-3 growth factor receptor (Homo sapiens) (UniProt Q16288); details: at 1 µM
[16] = target: T3, Tyrosine-protein kinase TXK (Homo sapiens) (UniProt P42681); details: at 0.1 µM
T3 sequence (whole entry): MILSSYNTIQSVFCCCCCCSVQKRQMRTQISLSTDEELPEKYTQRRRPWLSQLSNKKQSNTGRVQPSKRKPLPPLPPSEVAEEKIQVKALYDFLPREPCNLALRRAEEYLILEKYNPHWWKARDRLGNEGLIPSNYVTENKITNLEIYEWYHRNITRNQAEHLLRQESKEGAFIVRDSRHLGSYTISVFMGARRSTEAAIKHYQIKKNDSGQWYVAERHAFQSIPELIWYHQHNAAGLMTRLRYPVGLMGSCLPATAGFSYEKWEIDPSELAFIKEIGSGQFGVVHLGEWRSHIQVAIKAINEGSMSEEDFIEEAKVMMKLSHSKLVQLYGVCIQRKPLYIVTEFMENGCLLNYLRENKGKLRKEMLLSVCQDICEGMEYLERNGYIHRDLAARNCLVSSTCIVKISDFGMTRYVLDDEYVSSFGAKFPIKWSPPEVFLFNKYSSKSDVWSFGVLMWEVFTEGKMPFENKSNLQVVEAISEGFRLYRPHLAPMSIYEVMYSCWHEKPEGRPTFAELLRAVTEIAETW

[17] = target: T3, Tyrosine-protein kinase TXK (Homo sapiens); details: at 1 µM
[18] = target: Non-receptor tyrosine-protein kinase TYK2 (Homo sapiens) (UniProt P29597); details: at 0.1 µM;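 further: each value is a mean of the inhibition readings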
[19] = target: T4, Dual specificity protein kinase TTK (Homo sapiens) (UniProt P33981); details: at 1 µM;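 further: reported figures are mean TTK inhibition at 1 µM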
T4 sequence (whole entry): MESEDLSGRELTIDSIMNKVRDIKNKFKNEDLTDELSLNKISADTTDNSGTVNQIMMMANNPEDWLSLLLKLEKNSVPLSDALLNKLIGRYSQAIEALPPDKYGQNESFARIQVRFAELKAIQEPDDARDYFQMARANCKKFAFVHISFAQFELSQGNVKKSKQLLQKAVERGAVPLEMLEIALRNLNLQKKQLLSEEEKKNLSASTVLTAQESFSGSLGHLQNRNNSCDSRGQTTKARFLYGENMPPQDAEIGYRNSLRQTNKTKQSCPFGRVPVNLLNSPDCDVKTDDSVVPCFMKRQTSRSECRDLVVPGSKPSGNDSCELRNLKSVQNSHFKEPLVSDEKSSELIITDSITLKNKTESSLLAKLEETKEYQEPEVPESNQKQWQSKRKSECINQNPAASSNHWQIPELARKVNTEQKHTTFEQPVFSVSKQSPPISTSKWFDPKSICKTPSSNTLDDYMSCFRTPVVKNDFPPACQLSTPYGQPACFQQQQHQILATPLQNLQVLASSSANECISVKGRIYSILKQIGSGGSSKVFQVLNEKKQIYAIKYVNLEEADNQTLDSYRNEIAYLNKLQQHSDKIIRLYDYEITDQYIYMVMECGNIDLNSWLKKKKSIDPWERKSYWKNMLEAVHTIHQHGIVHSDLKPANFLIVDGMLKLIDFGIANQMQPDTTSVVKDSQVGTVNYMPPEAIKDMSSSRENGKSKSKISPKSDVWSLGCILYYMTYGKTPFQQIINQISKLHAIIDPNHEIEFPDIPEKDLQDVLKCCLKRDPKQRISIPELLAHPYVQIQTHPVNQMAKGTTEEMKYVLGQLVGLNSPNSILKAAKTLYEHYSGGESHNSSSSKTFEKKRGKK

[20] = target: T5, Aurora kinase A (Homo sapiens) (UniProt O14965); details: at 0.1 µM;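 further: each reported value is a mean percent inhibition of Aurora-A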
T5 sequence (whole entry): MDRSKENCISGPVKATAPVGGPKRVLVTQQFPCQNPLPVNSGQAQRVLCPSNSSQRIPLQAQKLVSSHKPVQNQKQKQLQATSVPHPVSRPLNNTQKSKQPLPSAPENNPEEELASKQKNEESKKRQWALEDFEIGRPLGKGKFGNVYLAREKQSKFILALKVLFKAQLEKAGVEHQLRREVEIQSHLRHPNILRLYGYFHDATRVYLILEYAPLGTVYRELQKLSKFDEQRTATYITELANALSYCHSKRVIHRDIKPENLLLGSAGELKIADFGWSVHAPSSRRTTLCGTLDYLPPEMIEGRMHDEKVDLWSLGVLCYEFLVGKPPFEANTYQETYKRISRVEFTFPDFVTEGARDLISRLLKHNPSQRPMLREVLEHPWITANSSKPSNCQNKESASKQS

Chain of BDNF/NT-3 growth factors receptor (Homo sapiens) (Q16620 32-822 limits assumed): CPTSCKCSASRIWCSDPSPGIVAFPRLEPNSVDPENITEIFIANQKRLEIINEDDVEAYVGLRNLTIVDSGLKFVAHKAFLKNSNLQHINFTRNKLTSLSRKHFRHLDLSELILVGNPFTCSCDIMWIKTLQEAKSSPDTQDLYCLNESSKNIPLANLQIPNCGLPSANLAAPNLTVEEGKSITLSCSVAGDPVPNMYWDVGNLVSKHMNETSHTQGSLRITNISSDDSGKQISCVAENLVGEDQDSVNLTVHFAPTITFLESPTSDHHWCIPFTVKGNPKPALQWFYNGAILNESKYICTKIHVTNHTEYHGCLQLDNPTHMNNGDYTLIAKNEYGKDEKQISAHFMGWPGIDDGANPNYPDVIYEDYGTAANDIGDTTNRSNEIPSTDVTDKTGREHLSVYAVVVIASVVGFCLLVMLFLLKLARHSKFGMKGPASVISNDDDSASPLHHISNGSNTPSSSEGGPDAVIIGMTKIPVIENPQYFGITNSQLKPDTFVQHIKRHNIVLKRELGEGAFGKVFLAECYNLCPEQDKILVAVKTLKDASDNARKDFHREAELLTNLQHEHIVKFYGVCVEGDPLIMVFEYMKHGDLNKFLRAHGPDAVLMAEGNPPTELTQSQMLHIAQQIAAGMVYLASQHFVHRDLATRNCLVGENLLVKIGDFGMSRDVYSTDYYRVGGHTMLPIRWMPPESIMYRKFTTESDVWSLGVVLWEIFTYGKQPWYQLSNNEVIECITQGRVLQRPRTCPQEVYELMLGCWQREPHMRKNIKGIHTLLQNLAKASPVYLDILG
Chain of NT-3 growth factor receptor (Homo sapiens) (Q16288 32-839 limits assumed): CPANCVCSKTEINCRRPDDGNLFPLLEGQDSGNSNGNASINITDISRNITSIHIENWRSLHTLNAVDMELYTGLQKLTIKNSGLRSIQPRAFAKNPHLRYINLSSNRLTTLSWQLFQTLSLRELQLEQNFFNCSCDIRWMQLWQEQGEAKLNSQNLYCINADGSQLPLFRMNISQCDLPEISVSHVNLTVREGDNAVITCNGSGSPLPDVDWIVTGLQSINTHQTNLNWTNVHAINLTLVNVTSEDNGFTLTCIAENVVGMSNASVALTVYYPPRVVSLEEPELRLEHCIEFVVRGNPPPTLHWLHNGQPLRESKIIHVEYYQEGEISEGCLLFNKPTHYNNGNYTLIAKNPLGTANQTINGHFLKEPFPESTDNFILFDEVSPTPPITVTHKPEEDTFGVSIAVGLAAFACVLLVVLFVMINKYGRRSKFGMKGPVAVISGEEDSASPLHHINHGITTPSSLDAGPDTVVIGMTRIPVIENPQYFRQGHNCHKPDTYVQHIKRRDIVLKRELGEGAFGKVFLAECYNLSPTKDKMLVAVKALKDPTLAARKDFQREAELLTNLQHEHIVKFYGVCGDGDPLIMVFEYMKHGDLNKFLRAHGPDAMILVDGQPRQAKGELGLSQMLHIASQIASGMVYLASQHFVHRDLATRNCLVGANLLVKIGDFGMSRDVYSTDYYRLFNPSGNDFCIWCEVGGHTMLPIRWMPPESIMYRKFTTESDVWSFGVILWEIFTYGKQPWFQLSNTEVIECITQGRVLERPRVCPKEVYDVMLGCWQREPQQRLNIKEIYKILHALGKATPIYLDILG
Chain of Non-receptor tyrosine-protein kinase TYK2 (Homo sapiens) (P29597 whole entry): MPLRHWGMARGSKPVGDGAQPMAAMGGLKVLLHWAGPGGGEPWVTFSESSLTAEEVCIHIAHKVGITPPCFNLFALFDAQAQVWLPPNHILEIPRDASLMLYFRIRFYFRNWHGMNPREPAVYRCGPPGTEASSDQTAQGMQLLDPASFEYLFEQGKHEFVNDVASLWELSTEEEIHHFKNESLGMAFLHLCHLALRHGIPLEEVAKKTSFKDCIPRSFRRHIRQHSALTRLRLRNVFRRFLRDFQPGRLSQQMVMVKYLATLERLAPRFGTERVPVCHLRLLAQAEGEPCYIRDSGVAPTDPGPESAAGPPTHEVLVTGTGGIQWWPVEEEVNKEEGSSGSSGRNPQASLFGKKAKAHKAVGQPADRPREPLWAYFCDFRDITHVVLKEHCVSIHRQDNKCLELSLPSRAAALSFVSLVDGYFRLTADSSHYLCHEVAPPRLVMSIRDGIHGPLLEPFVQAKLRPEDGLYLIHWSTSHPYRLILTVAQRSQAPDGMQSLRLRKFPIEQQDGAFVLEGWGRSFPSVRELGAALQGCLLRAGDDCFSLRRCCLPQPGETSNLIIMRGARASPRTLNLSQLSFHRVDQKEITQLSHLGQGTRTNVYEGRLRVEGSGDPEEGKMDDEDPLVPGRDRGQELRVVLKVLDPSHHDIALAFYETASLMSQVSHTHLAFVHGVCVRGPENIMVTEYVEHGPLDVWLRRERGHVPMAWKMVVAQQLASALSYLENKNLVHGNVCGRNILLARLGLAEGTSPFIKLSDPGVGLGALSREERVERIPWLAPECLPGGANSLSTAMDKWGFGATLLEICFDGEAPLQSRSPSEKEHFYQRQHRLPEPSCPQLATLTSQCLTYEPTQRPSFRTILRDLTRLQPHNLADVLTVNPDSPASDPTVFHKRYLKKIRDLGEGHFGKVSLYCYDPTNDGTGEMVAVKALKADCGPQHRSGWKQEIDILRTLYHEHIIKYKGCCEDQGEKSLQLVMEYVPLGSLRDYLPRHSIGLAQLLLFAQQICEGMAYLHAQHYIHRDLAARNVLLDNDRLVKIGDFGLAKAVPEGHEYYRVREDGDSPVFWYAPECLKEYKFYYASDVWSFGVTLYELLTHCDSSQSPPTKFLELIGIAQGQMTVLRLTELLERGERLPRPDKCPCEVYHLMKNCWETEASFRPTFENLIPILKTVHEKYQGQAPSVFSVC
Chain of Activated CDC42 kinase 1 (Homo sapiens) (Q07912 whole entry, looked up): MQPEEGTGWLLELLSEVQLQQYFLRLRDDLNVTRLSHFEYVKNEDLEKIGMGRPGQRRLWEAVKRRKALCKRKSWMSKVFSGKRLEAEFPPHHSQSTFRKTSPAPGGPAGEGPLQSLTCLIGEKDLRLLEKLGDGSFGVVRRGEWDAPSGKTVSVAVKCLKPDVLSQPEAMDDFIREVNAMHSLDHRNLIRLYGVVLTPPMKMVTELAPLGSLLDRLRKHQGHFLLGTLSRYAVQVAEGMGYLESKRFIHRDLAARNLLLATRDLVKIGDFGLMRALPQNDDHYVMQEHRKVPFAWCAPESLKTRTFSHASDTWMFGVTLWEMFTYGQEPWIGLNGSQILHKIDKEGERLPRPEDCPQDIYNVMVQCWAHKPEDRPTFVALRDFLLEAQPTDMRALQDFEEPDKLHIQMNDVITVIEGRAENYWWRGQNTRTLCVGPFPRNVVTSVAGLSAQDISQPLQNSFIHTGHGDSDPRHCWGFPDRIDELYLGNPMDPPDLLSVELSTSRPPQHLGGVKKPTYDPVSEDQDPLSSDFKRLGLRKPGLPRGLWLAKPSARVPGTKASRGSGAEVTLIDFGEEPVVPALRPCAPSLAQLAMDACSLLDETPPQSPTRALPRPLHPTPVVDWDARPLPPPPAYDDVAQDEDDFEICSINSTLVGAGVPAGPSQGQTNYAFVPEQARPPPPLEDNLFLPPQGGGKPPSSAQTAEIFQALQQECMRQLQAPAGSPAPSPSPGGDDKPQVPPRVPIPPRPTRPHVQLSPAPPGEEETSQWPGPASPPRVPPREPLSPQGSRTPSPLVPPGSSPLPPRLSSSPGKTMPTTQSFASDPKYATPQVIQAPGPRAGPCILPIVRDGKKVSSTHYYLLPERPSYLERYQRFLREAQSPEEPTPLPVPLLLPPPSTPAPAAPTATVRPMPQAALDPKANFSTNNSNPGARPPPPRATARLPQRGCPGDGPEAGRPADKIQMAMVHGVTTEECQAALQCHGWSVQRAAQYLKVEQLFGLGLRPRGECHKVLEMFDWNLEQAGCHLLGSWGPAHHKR
Chain of High affinity nerve growth factor receptor (Homo sapiens) (P04629 33-796 limits assumed): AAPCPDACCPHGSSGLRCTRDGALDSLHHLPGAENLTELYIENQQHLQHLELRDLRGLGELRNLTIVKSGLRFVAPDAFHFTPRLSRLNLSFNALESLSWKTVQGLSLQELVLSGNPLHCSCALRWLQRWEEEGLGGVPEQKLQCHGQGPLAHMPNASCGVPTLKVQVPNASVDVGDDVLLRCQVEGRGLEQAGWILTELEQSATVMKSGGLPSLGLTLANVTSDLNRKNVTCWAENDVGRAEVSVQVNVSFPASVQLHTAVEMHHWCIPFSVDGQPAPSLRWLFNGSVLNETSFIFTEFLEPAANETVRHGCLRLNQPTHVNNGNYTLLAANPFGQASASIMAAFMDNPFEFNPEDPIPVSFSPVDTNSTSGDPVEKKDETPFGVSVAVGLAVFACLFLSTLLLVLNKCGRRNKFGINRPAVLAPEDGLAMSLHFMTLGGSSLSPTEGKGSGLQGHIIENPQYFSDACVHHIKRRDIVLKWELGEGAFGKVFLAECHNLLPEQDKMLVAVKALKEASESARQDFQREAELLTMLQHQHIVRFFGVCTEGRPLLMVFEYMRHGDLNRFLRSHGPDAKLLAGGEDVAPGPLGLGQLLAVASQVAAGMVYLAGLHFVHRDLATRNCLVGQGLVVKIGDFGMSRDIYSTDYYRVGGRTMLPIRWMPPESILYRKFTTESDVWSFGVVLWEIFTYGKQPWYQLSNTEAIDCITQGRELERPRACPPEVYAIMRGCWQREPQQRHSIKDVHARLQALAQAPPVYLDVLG

| SMILES | inhibition [1] [%] | inhibition [2] [%] | inhibition [3] [%] | inhibition [4] [%] | inhibition [5] [%] | inhibition [6] [%] | inhibition [7] [%] | inhibition [8] [%] | inhibition [9] [%] | inhibition [10] [%] | inhibition [11] [%] | inhibition [12] [%] | inhibition [13] [%] | inhibition [14] [%] | inhibition [15] [%] | inhibition [16] [%] | inhibition [17] [%] | inhibition [18] [%] | inhibition [19] [%] | inhibition [20] [%] |
| --- | --- | --- | --- | --- | --- | --- | --- | --- | --- | --- | --- | --- | --- | --- | --- | --- | --- | --- | --- | --- |
| COc1cc2ncn(-c3cc(OCc4ccccc4Cl)c(C(N)=O)s3)c2cc1OC | 1.86 | 1.67 | 7.65 | 3.11 | 26.9 | 16.9 | 63.2 | 0.35 | 7.05 | 0.53 | 2.92 | 2.11 | 13.7 | 3.13 | 20.4 | 2.99 | 13.2 | 2.29 | 0.54 | 1.9 |
| Cn1cc(C=C2C(=O)Nc3cccnc32)c2ccccc21 | -2.64 | 2.46 | 8.75 | 2.82 | 5.24 | 4.27 | 9.9 | 0.71 | 1.72 | 13.9 | 66 | 25.3 | 75.5 | 20.5 | 71.6 | 2.53 | 6.47 | -0.05 | 22.8 | 5.95 |
| CC1=C(C(=O)Nc2ccc3[nH]ncc3c2)C(c2ccc3ccccc3c2)CC(=O)N1 (stereo not given) | 2.59 | 2.81 | 9.73 | 3.02 | 8.68 | 3.25 | 22.4 | 2.91 | 20.3 | 3.43 | 2.53 | 1.18 | 4.38 | 5.87 | 5.78 | 2.76 | 8.34 | 0.09 | -0.04 | 7.34 |
| COc1cc2ncn(-c3cc(OCc4ccccc4C(F)(F)F)c(C(N)=O)s3)c2cc1OC | -7.75 | -1.86 | 7.03 | 6.11 | 20.9 | 12.5 | 59.1 | 0.63 | 6.53 | 2.57 | 5.01 | 6.06 | 10.2 | 5.07 | 10.4 | -5.47 | 2.84 | -1.61 | 10.1 | 1.39 |
| COc1cccc(-n2ncc3c(N/N=C/c4cccc(F)c4)ncnc32)c1 | -0.87 | -1.33 | 2.09 | 1.49 | 9 | 2.13 | 2.44 | 0.24 | 0.25 | 3.27 | 3.57 | 2.75 | 6.27 | 2.97 | 7.58 | -0.86 | 1.52 | -0.2 | 10.5 | -2.23 |
| Cc1cc(O)cc(C)c1/C=C/c1cncc(-c2nn[nH]n2)c1 | -1.42 | 15.1 | 65 | 4 | 4.4 | 35.1 | 84.2 | 1.68 | 22 | 3.09 | 3.5 | 3.7 | 3.06 | 3.61 | 8.05 | 5.73 | 45.3 | -2.89 | 11.1 | -1.67 |
| NS(=O)(=O)c1cccc(-c2ccc3c(NC(=O)C4CC4)n[nH]c3c2)c1 | 0.39 | -1.67 | -2.6 | 1.65 | 3.55 | -2.18 | 2.91 | -0.31 | 0.27 | 0.7 | 1.21 | 0.07 | 2.04 | 0.11 | 3.65 | -2.48 | -2.41 | 0.42 | 2.12 | -1.3 |

Source: ChEMBL document CHEMBL1961873, “Compounds: GSK PKIS; Assays: Nanosyn kinase panel” (2012)
